Hit rate of the full screen: of about 340,000 compounds, about 3,300 (0.97%) were called active. The entries come from a sample that favours actives as a whole. Unmarked numbers belong to inactive results.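 How the source made its calls: active means maximum activity change below -70%; inconclusive means maximum activity change from -70% to -50%; inactive means maximum activity change above -50%.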
Test system: Potassium voltage-gated channel subfamily H member 2, brain isoform KCNH2 3.1 (human)
Experiment: qHTS for Inhibitors of KCHN2 3.1: Mutant qHTS
Details: U2OS KCNH2 3.1, thallium flux FluxOr; hits give low values
How it was run: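 Thallium flux read-out: FluxOr dye with Red40 quencher in HBSS/HEPES, 45 min at RT. Rate constants from kinetic reads were normalized to positive and negative DMSO controls. Cells: U2OS virally expressing the 3.1 isoform.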
On the % scale 0 is the no-effect control and ±100 the full control effect.

Q: With CCCCCCN1C[C@@H](O)[C@H](n2cc(COC(=O)c3ccccc3)nn2)C[C@@H]1c1ccc(Cl)cc1 as the molecule, how does the activity change read?
A: -8%

Q: With Cc1ccc(NC(=O)CSc2nnc(-c3cnccn3)n2Cc2ccco2)cc1C as the molecule, how does the activity change read?
A: 3.68%

Q: Which activity change does the source give for COc1ccc(CCNC(=O)COC(=O)Cc2ccccc2F)cc1 here?
A: 8.82%

Q: Cc1cc(Br)ccc1NC(=O)c1sc2ncn(CC(=O)N3CCN(c4ccccn4)CC3)c(=O)c2c1C was tested. Which activity change did it give?
A: -4.47%

Q: How did the activity change turn out when CC(=O)c1ccc(NC(=S)N(Cc2ccccc2)C(C)C2CC2)cc1 (stereo not drawn) was run?
A: -99.2% (active)

Q: For COc1ccc(-c2nn(-c3ccccc3)cc2CN2CCCO2)c(F)c1, which activity change is on record?
A: 4.37%

Q: How did the activity change turn out when O=S(=O)(Nc1ccccc1Br)c1cccs1 was run?
A: 8.03%

Q: Which activity change does the source give for CSc1ncccc1C(=O)N1CCCC(Nc2ccc(F)c(F)c2)C1 (stereo not drawn) here?
A: -0.997%

Q: CC(Oc1ccc(Cl)cc1)C(=O)OCC(=O)Nc1ncc(Cl)cc1Cl (stereo not drawn) was tested. Which activity change did it give?
A: -101% (active)

Q: For COc1ccc(S(=O)(=O)N(C)C)cc1NC(=O)COC(=O)c1n[nH]c2ccccc12, which activity change is on record?
A: 9.12%

Q: Which activity change does the source give for Cc1cc2oc(=O)cc(CN(C)Cc3ccc(OC(F)F)cc3)c2cc1Cl here?
A: -76% (active)

Q: With Cc1ccc(C(CNC(=O)Nc2ccccc2)N2CCN(C)CC2)cc1 (stereo not drawn) as the molecule, how does the activity change read?
A: -194% (active)

Q: How did the activity change turn out when COc1ccc(NC(=O)C2=CC(c3ccc(OC)c(OC)c3)=NS(=O)(=O)N2C)cc1 was run?
A: -5.31%

Q: C=CCn1c(C23CC4CC(CC(C4)C2)C3)n[nH]c1=S was tested. Which activity change did it give?
A: -5.08%

Q: How did the activity change turn out when Cc1ccccc1-c1ccc2c(c1)O[C@@H](CN(C)Cc1ccc(C(=O)O)cc1)[C@@H](C)CN([C@H](C)CO)S2(=O)=O was run?
A: 16.7%

Q: For Cc1ccc([C@H]2N[C@]3(CCCN(CC4CCCCC4)C3=O)[C@H]3C(=O)N(Cc4ccccc4)C(=O)[C@@H]23)cc1, which activity change is on record?
A: -5.04%

Q: Which activity change does the source give for Cc1ccc(CCNC(=O)CN2C(=O)CSc3ccc(S(=O)(=O)N4CCOCC4)cc32)cc1 here?
A: 4.19%

Q: How did the activity change turn out when CCCCCCn1c(=O)n2n(c1=O)C[C@]1(OC(=O)NCc3ccc(OC)c(OC)c3)CN(S(=O)(=O)c3ccc(C)cc3)C[C@]1(O)C2 was run?
A: -6.76%

Q: With CC(C)Oc1ccc(/C=N/NC(=O)c2nnn(-c3nonc3N)c2CN(C)C2CCCCC2)cc1 as the molecule, how does the activity change read?
A: -81.3% (active)

Q: For COc1cccc(NC(=O)CN(C)C(C)C(=O)Nc2ccc(C#N)cc2)c1 (stereo not drawn), which activity change is on record?
A: 3.52%

Q: For O=C(OCc1cn([C@@H]2C[C@H](c3ccc(Cl)cc3)N(Cc3cccs3)C[C@H]2O)nn1)c1ccccc1, which activity change is on record?
A: 6.9%

Q: How did the activity change turn out when COc1ccc(CCNC(=O)COC(=O)C2CC2C)cc1 (stereo not drawn) was run?
A: 5.06%

Q: COc1ccc(NC(=O)CN2C(=O)CSC2=O)cc1 was tested. Which activity change did it give?
A: 5.91%
